Laboratory results reported in PubChem BioAssay AID463173 (ICCB-Longwood Screening Facility, Harvard Medical School, 2010).
About 4,300 (8.3%) of roughly 52,000 compounds were called active. No stated cut-off is given here; in the data, active means survival mostly below about 52% (no sharp cut-off); inactive means mostly above about 56%. For the sample, actives were picked, then their nearest neighbours and some compounds at random.

Each molecule was assayed on DeltatarO mutant (assay: growth inhibition of S. aureus wild type versus tarO mutant, primary screen, teichoic acid synthesis inhibitors, RN4220, OD600 (AID 463173)). Conditions: OD600, 18 h, active compounds read low, screened at 18.75 µg/mL (by protocol).

SMILES	survival
Cc1ccc(CNC(=O)c2sc3nc4n(c(=O)c3c2C)CCCCC4)cc1	53% (active)
CCCCn1cnc2cc(NCc3ccccc3Cl)ccc21	-16% (active)
COc1ccc(NC(=O)CCc2c(C)nc3c(c2C)c(=O)n(C)c(=O)n3C)c(OC)c1	100% (inactive)
CC(C)Sc1nc2sc3c(c2c(=O)n1-c1ccccc1)CCCC3	-3% (active)
COc1cc(Cl)c(C)cc1NC(=O)c1cnc(N2CCOCC2)c2ccccc12	71% (inactive)
COc1ccccc1C(=O)Nc1cccc(OCc2cc(=O)n3c4c(sc3n2)CCCC4)c1	39% (active)
COc1ccc(CNC(=O)c2cnn(-c3ccccc3)c2-n2cccc2)cc1OC	113% (inactive)
COc1ccc(-c2nc3ccccc3s2)cc1NC(=O)c1cc(OC)c(OC)c(OC)c1	57% (inactive)
Cc1ccc(Cl)cc1-n1nnc(-c2nc(-c3ccc4c(c3)OCO4)no2)c1C	122% (inactive)
CC1=C(C(=O)NCc2ccc(Cl)cc2)C2(CCC(C)CC2)OC1=O (configuration not stated)	86% (inactive)
O=C(Nc1ccccc1C(F)(F)F)N1CCN(c2ccc3nnc(-c4ccc(F)cc4)n3n2)CC1	58% (inactive)
CC(C)c1ccc(-c2nnn(CC(=O)OC3CCCCC3)n2)cc1	87% (inactive)
CCCCCOc1ccccc1Cn1c(=O)oc2ccc(C)cc21	5% (active)
COc1ccc(CNC(=O)c2cc3c(s2)-c2c(C)cccc2OC3)cc1	87% (inactive)
COc1cc(OC)cc(-n2nnc(-c3nc(-c4ccccc4Cl)no3)c2N)c1	86% (inactive)
O=C1[C@@H]2CSC(c3ccc(F)cc3)N2C(=O)N1c1ccc(Cl)cc1 (some centres not stated)	76% (inactive)
CCOc1ccccc1NC(=O)CCNS(=O)(=O)c1cccc2nonc12	45% (active)
CC(=O)Nc1ccc(NS(=O)(=O)c2cc(Br)cc3c2N(C(=O)C2CC2)CC3)cc1	74% (inactive)
Cc1ccc(C(c2nnnn2Cc2ccccc2)N2CCC(C)CC2)cc1 (configuration not stated)	70% (inactive)
Cc1cccc(Cn2cc(S(=O)(=O)c3ccccc3)c(=O)c3cc(F)c(N4CCOCC4)cc32)c1	72% (inactive)
CC(=O)c1ccc(N2CCN(c3ncnc4c3c(-c3ccccc3)cn4-c3ccc(Cl)cc3)CC2)cc1	91% (inactive)
COc1ccc(-c2cc3c(=O)n(CC(=O)Nc4ccccc4C(F)(F)F)ccn3n2)cc1OC	86% (inactive)
CCOc1ccccc1N(C)C(=O)c1sc2nc3n(c(=O)c2c1C)CCCC3	64% (inactive)
CCOC(=O)c1ccc(N2CCN(c3cccc(Cl)c3)CC2)c(NC(=O)Nc2ccc(Cl)cc2)c1	92% (inactive)
COc1cc(NC(=O)CC2C(=O)N(c3cccc(C)c3)C(=O)N2Cc2ccc(F)cc2)cc(OC)c1 (configuration not stated)	94% (inactive)

SMILES	survival
CCOC(=O)c1ccc2c(c1)N(Cc1ccc(F)cc1Cl)C(=O)c1ccccc1S2(=O)=O	90% (inactive)
Cc1nc(SCC(=O)N2c3ccccc3CCc3ccccc32)n[nH]1	102% (inactive)
CCCc1ccc(OCC(=O)Nc2sc3c(c2C(=O)OC)CCCCC3)cc1	38% (active)
COc1ccc(NC(=O)Cn2cnc3c(oc4ccccc43)c2=O)cc1OC	79% (inactive)
Cc1ccccc1OCCSc1nc2ccc(NC(=O)c3ccco3)cc2s1	25% (active)
CCn1c(=O)c(C(=O)Nc2ccc(C(C)=O)cc2)nc2ccccc21	81% (inactive)
COc1ccc(-c2nc3ccccc3o2)cc1NC(=O)c1ccc(-c2cccc(Cl)c2C)o1	58% (inactive)
CCOC(=O)c1ccc(Nc2nc3ccc(C(=O)c4ccccc4)cc3n3c(C)nnc23)cc1	109% (inactive)
COc1cc(NC(=O)CSc2nc(C)c(C(=O)Nc3ccccc3)c(-c3ccc(OC)c(OC)c3)c2C#N)c(OC)cc1Cl	61% (inactive)
O=c1c2oc3ccccc3c2n(Cc2ccccc2F)c(=O)n1Cc1ccccc1	46% (active)
CCOC(=O)c1cccc(NC(=O)CCc2c(C)nc3cc(-c4ccc(Cl)cc4)nn3c2C)c1	35% (active)
CC(=O)Nc1ccc(S(=O)(=O)NCC2CCC(C(=O)NCc3ccccc3)CC2)cc1 (configuration not stated)	71% (inactive)
Cc1nc2ccn(Cc3cccs3)c(=O)c2cc1C(=O)N1CCN(c2ccccc2)CC1	83% (inactive)
COc1ccc(NC(=O)c2cc(-c3ccccc3F)no2)cc1	78% (inactive)
Cc1nc2ccn(Cc3ccco3)c(=O)c2cc1C(=O)NCc1ccccc1	79% (inactive)
COc1cccc2c1Oc1ncccc1N(C(=O)CCC(=O)NCc1ccc(C)cc1)C2	81% (inactive)
CCOC(=O)c1cc(S(=O)(=O)NCc2ccc(Cl)cc2)[nH]n1	87% (inactive)
COc1ccc(NC(=O)c2cc3cc(C)ccc3[nH]2)cc1	100% (inactive)
N#C/C(=C\c1ccc(F)cc1)C(=O)NCC1CCCO1 (configuration not stated)	68% (inactive)
COc1ccccc1-c1noc(-c2ccc(N3CCN(C)CC3)c([N+](=O)[O-])c2)n1	113% (inactive)
O=C(Nc1ccc(S(=O)(=O)N2CCC(c3nc4ccccc4s3)CC2)cc1)c1ccccc1	104% (inactive)
COc1ccc(NC(=O)CN2C(=O)CCn3nc(-c4cccn4C)cc32)cc1Cl	83% (inactive)
Cc1ccc(CNC(=O)C(=O)NCC(c2ccco2)S(=O)(=O)c2cccs2)cc1 (configuration not stated)	101% (inactive)
COc1ccccc1CNC(=O)c1ccc2c(c1)N(Cc1cc(C)ccc1C)C(=O)c1ccccc1S2	68% (inactive)
Cc1ccc(NC(=O)C2CCN(c3nc4ccccc4nc3C(F)(F)F)CC2)cc1C	91% (inactive)

SMILES	survival
O=C(Cn1c2ncccc2c(=O)n1-c1ccccc1)NCc1ccccc1Cl	68% (inactive)
COc1ccc(OC)c(-c2cc(C(=O)Nc3cnn(Cc4ccc(Cl)cc4Cl)c3)no2)c1	64% (inactive)
Cc1ccc(CN(Cc2ccco2)C(=O)COc2ccc(C)c(C)c2)cc1	68% (inactive)
COc1ccc(C(=O)CCC(=O)Nc2ccc(OC)c(Cl)c2)cc1	86% (inactive)
O=C(NCCc1ccc(Cl)cc1)c1ccc(Cn2c(=O)c3cccn3c3cccnc32)cc1	43% (active)
O=C(NCc1ccccc1)C1CCN(C(=O)NCc2ccccc2)CC1	90% (inactive)
CC(C)n1nc(CC(=O)O)c2ccccc2c1=O	79% (inactive)
CCc1nc(SC)ncc1C(=O)NCc1cccc(Br)c1	89% (inactive)
COc1ccc(-c2nc3ccc(NS(=O)(=O)c4ccccc4)cc3o2)cc1	36% (active)
CCOC(=O)N1CCN(C(=O)CN(c2cccc(Cl)c2C)S(=O)(=O)c2ccc(C)cc2)CC1	119% (inactive)
CC(C)(C)C(=O)N1CCN(c2nc3c(F)cccc3s2)CC1	82% (inactive)
COc1cccc2cc(C(=O)Nc3ccc(N4CCNCC4)cc3)c(=O)oc12	99% (inactive)
O=C(CSc1oc(-c2ccco2)nc1S(=O)(=O)c1ccc(Cl)cc1)c1ccccc1	125% (inactive)
COC(=O)c1ccc(-n2c(/C=C/c3cc(OC)c(OC)c(OC)c3)nc3cc(Cl)ccc3c2=O)cc1	80% (inactive)
CC(=O)Nn1c(C)nc2ccccc2c1=O	75% (inactive)
O=S1(=O)c2ccccc2N(Cc2ccc(Cl)cc2)c2ccccc21	131% (inactive)
Cc1ccc(-c2nc3cc(Cl)ccc3o2)cc1NC(=O)c1cc([N+](=O)[O-])ccc1N1CCOCC1	57% (inactive)
COc1cccc(Nc2ccc3cc(S(=O)(=O)N4CCC(C)CC4)ccc3n2)c1	88% (inactive)
COc1ccc2c(c1)c1c(c(=O)n(CCc3ccccc3)c(=O)n1Cc1cccc(F)c1)n2C	67% (inactive)
CCCc1nnc(NC(=O)c2cc(=O)c3cc(C)c(C)cc3o2)s1	35% (active)
COc1ccc(NC(=O)COCc2cc(-c3ccco3)on2)cc1Cl	112% (inactive)
CCOc1cccc(C(=O)N(Cc2ccc(CC)cc2)C2CCS(=O)(=O)C2)c1 (configuration not stated)	149% (inactive)
Cc1ccc(C(=O)Nc2nc3n(n2)C(c2ccccc2)C=C(c2ccccc2)N3)cc1 (configuration not stated)	57% (inactive)
O=C(CC1N=C2c3ccccc3N=C(SCc3ccc(Cl)cc3)N2C1=O)NCc1cccs1 (configuration not stated)	75% (inactive)
O=C(NCc1ccccc1Cl)c1ccc(Cn2c(=O)c3cccn3c3cccnc32)cc1	103% (inactive)

SMILES	survival
Cc1ccc(NC(=O)CCn2nc(-c3ccccc3)c3ccccc3c2=O)c(C)c1	52% (active)
COc1ccc(NC(=O)CN(C)S(=O)(=O)c2cccc3nsnc23)cc1	106% (inactive)
Cc1cccc(NC(=O)c2sc3ncnc(N(C)C4CCCCC4)c3c2C)c1C	118% (inactive)
CCc1ccc(N(CC)C(=O)Cn2c(=O)oc3ccccc32)cc1	70% (inactive)
COc1ccccc1NC(=O)C1CCN(c2cnccn2)CC1	54% (active)
Cc1nc(SCC(=O)OC(C)(C)C)c2c3c(sc2n1)CCCC3	7% (active)
Cc1nc2ncnn2c(C)c1CCC(=O)N1CCN(c2ccc(F)cc2)CC1	89% (inactive)
COCCCNc1nc2cc(OC)c(OC)cc2c2nc(-c3ccccc3)nn12	47% (active)
Cc1nn(C)c2c1c(C(F)(F)F)cc(=O)n2C(C)C(=O)NCCc1ccc(Cl)cc1 (configuration not stated)	81% (inactive)
O=C(CCc1ccccc1)NCc1ccco1	88% (inactive)
O=C(Nc1nnc(S(=O)(=O)Nc2ccccc2)s1)c1ccccc1Cl	52% (inactive)
CCOc1ccc(-n2c(SCC(=O)NC3CCCC3)nnc2-c2ccoc2C)cc1	92% (inactive)
Cc1ccc(S(=O)(=O)Cc2ccc(C(=O)N3CCN(c4cccc(Cl)c4)CC3)o2)cc1	75% (inactive)
CCOC(=O)C1CCCN(C(=O)c2[nH]c3ccccc3c2Sc2ccc(Cl)cc2)C1 (configuration not stated)	37% (active)
OCc1nc2ccccc2n1Cc1ccccc1Cl	74% (inactive)
Cc1nn(C(=O)COc2ccccc2Br)c(C)c1Sc1ccccc1	54% (inactive)
Cc1ccc(NC(=O)C2CCCN(c3ncnc4onc(-c5ccc(F)cc5)c34)C2)c(Cl)c1 (configuration not stated)	71% (inactive)
Cc1ccc(CNC(=O)CCCCCn2c(=O)c3sccc3n(CC(=O)N3CCCCC3C)c2=O)cc1 (configuration not stated)	48% (active)
Cc1ccc(NC(=O)c2c(C)oc3ccc(O)c(CN4CCCC4)c23)c(C)c1	67% (inactive)
CCC(CO)NC(=O)C(=O)Nc1c2c(nn1-c1ccc(F)cc1)CSC2 (configuration not stated)	80% (inactive)
Cc1ccc2nc(-c3cccc(NC(=O)c4ccc(Br)o4)c3)oc2c1	15% (active)
O=C(Nc1cccc(Cl)c1)N1CCSc2ccccc21	79% (inactive)
